Measured values as given in PubChem BioAssay (NCI).
This is part of a sample that, as a whole, favours compounds with a hit. Of some 79,000 tested, about 15% had one in any assay. Values without a mark were called inactive. Calls of active or inactive are those of the source. No stated cut-off is given here; in the data, active means growth inhibition above about 70%; inactive means the rest.

Experiments:
[1] = NCI Yeast Anticancer Drug Screen. Data for the rad50 strain (AID 155);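 further: 0% = growth of vehicle-only cultures of the same strain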; conditions: S. cerevisiae rad50 strain growth inhibition; at 50.0 µM; stronger effect = higher value
How it was run: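 Genetically altered yeast (DNA repair pathway); compound treatment; growth inhibition vs vehicle ctrl.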

[2] = NCI Yeast Anticancer Drug Screen. Data for the mec2-1 strain (AID 157); conditions: S. cerevisiae mec2-1 strain, at 50.0 µM, stronger effect = higher value
How it was run: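 Cells of the genetically defined mec2-1 yeast strain are incubated with test compound. Inhibition of growth is calculated against vehicle-treated controls.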

[3] = NCI Yeast Anticancer Drug Screen. Data for the sgs1 mgt1 strain (AID 161);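 further: 0% = growth of cultures given vehicle only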; conditions: S. cerevisiae sgs1 mgt1 strain, at 50.0 µM, stronger effect = higher value
How it was run: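 Inhibition of yeast growth, normalised to vehicle-treated controls, is reported for a strain bearing genetic alterations in DNA damage repair.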

[4] = NCI Yeast Anticancer Drug Screen. Data for the cln2 rad14 strain (AID 165);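 further: 0% = growth equal to vehicle treated cultures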; conditions: S. cerevisiae cln2 rad14 strain, at 50.0 µM, stronger effect = higher value
How it was run: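 The screen exposed genetically defined yeast (cln2 rad14) to test compounds and scored growth inhibition relative to vehicle-treated controls.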

[5] = NCI Yeast Anticancer Drug Screen. Data for the bub3 strain (AID 167); conditions: S. cerevisiae bub3 mutant strain, at 50.0 µM, stronger effect = higher value
How it was run: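 Yeast carrying a defined mutation is treated with each compound, and growth is compared with that of vehicle-exposed cells to give inhibition.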

[6] = NCI Yeast Anticancer Drug Screen. Data for the mlh1 rad18 strain (AID 175); conditions: S. cerevisiae mlh1 rad18 strain growth inhibition; at 50.0 µM; stronger effect = higher value
How it was run: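 Compound-treated yeast growth, normalised to vehicle controls. Strain bears defined DNA repair mutations.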

SMILES	growth inhibition [1]	growth inhibition [2]	growth inhibition [3]	growth inhibition [4]	growth inhibition [5]	growth inhibition [6]
CC1CCCN(N=Nc2ccc(Br)cc2-c2nc(N)c3cc(Br)ccc3n2)C1 (configuration not stated)	99.2% (active)	99.2% (active)	99.5% (active)	98.2% (active)	99% (active)	99% (active)
N#C/C(C(N)=O)=C1\CCCc2sccc21	-13.3%	5.9%	-6.3%	-30.1%	-4.75%	3.4%
CCNCC(=O)Nc1ccc2c(c1)C(=O)c1ccc(NC(=O)CNCC)cc1C2=O	20.9%	28.5%	29.2%	-4.55%	3.85%	50.8%
O=C(Nc1cccc2ccccc12)Oc1ccc(Br)cc1Br	84.1% (active)	71.2% (active)	93.3% (active)	30.2%	54.1%	92.7% (active)
CCCCCCCC(=O)C(C)C	7.55%	5.85%	11.8%	4.4%	9.6%	4.35%
CC(C)=CC1C(C(=O)SCc2cc3c(cc2Br)OCO3)C1(C)C (configuration not stated)	0.95%	-6.05%	-10.2%	6.25%	5.6%	6.5%
NC(=O)c1ccc2c(c1)-c1nc-2nc2[n-]c(nc3nc(nc4[n-]c(n1)c1ccc(C(N)=O)cc41)-c1ccc(C(N)=O)cc1-3)c1ccc(C(N)=O)cc21.[Co+2]	-7.55%	4.65%	1.8%	29.2%	35%	4.35%
CC(=O)OC1C(C(O)CO)OC2OC(C)(C)OC21 (configuration not stated)	-10.9%	-14.1%	-14%	-58.8%	-59.5%	-6.25%
COc1ccc(C(O)c2ccccn2)cc1 (configuration not stated)	-13.1%	-35.9%	-24%	-34.8%	-62.7%	-18.7%
O=C1c2ccccc2C(=O)c2c1nnn2-c1ccccc1	41.7%	5.95%	21.2%	-4.45%	17.2%	-2.15%
Cc1cc(C)c(C(=O)c2ccccc2C(=O)O)c(C)c1	0.05%	11.1%	3.05%	-89%	24.5%	-12%
O=C1OC(c2cccc(Cl)c2)=N/C1=C\c1ccc(O)cc1	15.8%	9.85%	15.6%	8.35%	1.45%	-3.2%
CCCCOC(=O)C1CSSCC(NC(C)=O)C(=O)N1 (configuration not stated)	-2.05%	-7.35%	1.5%	-16.5%	-7.2%	-6.95%
CC(=O)OCCC(C)Nc1ccnc2cc(Cl)ccc12 (configuration not stated)	-11.7%	-7.45%	6.35%	13.2%	-3.75%	12.2%
C=CCOC(=O)c1cccc(C(=O)OCC=C)c1	12.6%	23.4%	40.2%	19.1%	34.5%	33.8%
Cc1cc(COCCN(C)C)on1	-3.5%	14.2%	14.9%	-3.95%	11.8%	4.35%
CC(=O)/C(=N\N=C(N)N)c1ccccc1	-25.4%	-28.8%	-19.6%	19.8%	18.1%	4.5%
O=[N+]([O-])c1ccc(C2ON=C(c3ccccc3)N2C23CC4CC(CC(C4)C2)C3)cc1 (configuration not stated)	-12.6%	-9%	-6.1%	25.5%	-6.5%	-28.4%
CCCCCCCCOCCS(=O)(=O)O	13.4%	-18.6%	-0.15%	-22.6%	-10.8%	35.8%
CCc1sc(N)nc1-c1ccccc1	-3.15%	-23.9%	7.05%	-1.65%	4%	-8.75%
CC(=O)NCC1(c2ccccc2)CCN(Cc2ccccc2)CC1	-6.8%	-17.3%	-11.7%	5.7%	-17%	-14.2%

SMILES	growth inhibition [1]	growth inhibition [2]	growth inhibition [3]	growth inhibition [4]	growth inhibition [5]	growth inhibition [6]
c1ccc(C23c4ccccc4C2c2ccccc23)cc1 (configuration not stated)	14.3%	11.9%	22.2%	10.2%	18.3%	13.9%
COC1=CC(=O)C(C(C)=O)=C(O)C1=O	0.05%	-7.95%	-6.5%	4.7%	-5.6%	-4.05%
CCSC(=S)S(=O)(=O)c1ccc(C)cc1	90.4% (active)	93.1% (active)	89.5% (active)	90.5% (active)	84.2% (active)	92.3% (active)
CN(C)CCSS(=O)(=O)O	-4.9%	-23.1%	-26.3%	16.6%	-19.1%	-14.2%
CC1(C)CCc2c(cc3c(c2O)CCC(C)(C)O3)O1	4.6%	7.6%	-10.7%	12.9%	9.05%	8.45%
C=C(Cl)C(=O)O	-11.3%	-20.2%	18.9%	-0.55%	-25.4%	-7.55%
CC12C=C[C@]3(CC[C@@H]4[C@@](C)(CO)CCC[C@]4(C)C3CC1)C2 (some centres not stated)	13.4%	-2.7%	12.9%	8.25%	15.3%	7.6%
CCCCCCC(C)(O)C(C)O (configuration not stated)	27.8%	8.5%	24.2%	14.9%	12.2%	9.2%
CCOCCNCc1ccc(Cl)cc1Cl	4%	-1.45%	-5%	2.85%	7.8%	-9.7%
CCOC(=O)C1=C(C)N(NC(=O)Nc2ccccc2)C2(N)N(NC(=O)Nc3ccccc3)C(C)=C(C(=O)OCC)C12C(=O)OCC (configuration not stated)	-28.1%	-44.5%	-42%	-20.7%	-7.6%	-15.8%
Cc1nn(CO)c(C)c1Br	9.8%	-18.4%	5.9%	21.8%	-2.6%	11.7%
O=C(O)C(Cc1cccs1)(Cc1cccs1)C(=O)O	-9%	-4.6%	-2.9%	-18.7%	-9.75%	-2.2%
C=CCCCCCCCCC(=O)OC1CCCCC1	-9.25%	0.2%	11.1%	-23.1%	15.4%	6.15%
Fc1cccc2c1Cc1ccccc1-2	5.75%	-8.65%	-21.3%	-58.7%	-1.85%	17.3%
CC(C)(C)NC(=O)NCC1CCCC1NC(=O)NC(C)(C)C (configuration not stated)	1.45%	-4.95%	3.65%	-5.45%	7.35%	-10.4%
O=C(O)C(CBr)c1ccccc1 (configuration not stated)	6.7%	7.2%	-0.55%	13.2%	0.05%	0.5%
CCOC(=O)CC(C)(O)c1ccccc1 (configuration not stated)	-12.2%	-0.55%	23.4%	-17.4%	12.3%	0.15%
CNc1c([N+](=O)[O-])cc2[nH]c(C)nc2c1[N+](=O)[O-]	22.4%	19.3%	42.9%	0.05%	0.95%	11.6%
CC1c2c(Cl)nc3ccccc3c2Oc2c1c(Cl)nc1ccccc21	7.05%	5.1%	-6.05%	18.3%	5.1%	22.1%
O=c1cc(CNC2CC3CCC2C3)[nH]c(=O)[nH]1 (configuration not stated)	7.35%	-1.2%	-4.25%	-3.45%	0.2%	-0.2%
CN(C)C=Nc1cc2c3c(c1)CCCN3CCC2	10.8%	-0.5%	13.3%	11.8%	-2.6%	31.4%
